BAZ2B inh: qHTS Assay for Inhibitors of BAZ2B; AID 504333, 2011; Potency, µM (titrated, usually from 114 µM), without a hit: at the highest dose activity change, negative = inhibition, actives largely listed as inhibitors; actives 4.4% (n = 360,000); AlphaScreen BAZ2B-H3K14Ac peptide displacement; Bromodomain adjacent to zinc finger domain protein 2B (Homo sapiens), Q9UIF8; further: on the % scale 0 is the no-effect control and ±100 the full control effect; nearly all actives have a fitted effect of over 60% in size
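Protein-peptide AlphaScreen: BAZ2B 50 nM, b-H3K14Ac 50 nM, 1x PBS pH 7.4 + 0.01% Tween-20. Preincubation 30 min RT; cpd 30 min RT (top 110 uM); beads 20 min RT, light-protected.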
Sfp inh: qHTS Assay for Inhibitors of Bacillus subtilis Sfp phosphopantetheinyl transferase (PPTase) | Biochemical Sfp PPTase activity, qHTS | AID 1490, 2009 | actives 3.5% (n = 310,000) | 4'-phosphopantetheinyl transferase ffp (Bacillus subtilis), Q9F4F7 | Potency, µM, without a hit: largest response in the series, negative = inhibition, most hits filed as inhibitors;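 further: the enzyme is Sfp with the accession as filed and its product quenches rhodamine fluorescence; 0% = enzyme reaction without inhibitor and -100% = no enzyme wells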
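Buffer: 50 mM Hepes-Na pH 7.6, 10 mM MgCl2, 0.01% Nonidet P-40, 0.01% BSA. Enzyme 15 nM, pre-exposed to compound 15 min; substrates then added and fluorescence change tracked over 30 min.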
G9a block: qHTS Assay for Inhibitors of Histone Lysine Methyltransferase G9a; Histone-lysine N-methyltransferase EHMT2 (Homo sapiens), Q96KQ7; G9a H3K9 monomethylation, AlphaScreen, 2 h; Potency, µM (top dose mostly 102 µM), inactives show top-dose activity, negative = inhibition, most hits filed as inhibitors; actives 8.8% (n = 350,000); further: on the % scale 0 is the no-effect control and ±100 the full control effect; nearly all actives have a fitted effect of over 75% in size
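Compounds were preincubated with 20 nM G9a for 15 min, after which biotinylated H3K9 peptide (500 nM) and SAM (20 uM) started a 2 h room-temperature reaction. Monomethylated product was quantified by antibody-based AlphaScreen chemiluminescence.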
HP1b binding inh: HTS for Inhibitors of HP1-beta Chromodomain Interactions with Methylated Histone Tails | AlphaScreen HP1-beta / biotin-H3K9me3 peptide binding | Chromobox protein homolog 1 (Homo sapiens), P83916 | AID 540317, 2011 | actives 0.56% (n = 390,000) | Potency, µM (top dose mostly 114 µM), inactives show top-dose activity change, negative = inhibition, usual class: inhibitors; further: nearly all actives have a fitted effect of over 70% in size
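AlphaScreen: HP1-beta (50 nM) preformed 30 min with biotin-H3(1-18)K9me3 peptide (50 nM) in PBS pH 7.4, 0.01% Tween-20. Compound added for 30 min at RT, then streptavidin donor/nickel chelate acceptor beads (10 ug/mL) for 30 min.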
JMJD2A Tudor: qHTS Assay for Inhibitors of JMJD2A-Tudor Domain; AlphaScreen JMJD2A-Tudor / H3K4me3 peptide binding; Potency, µM (top dose mostly 114 µM), for the others: top-dose activity change, negative = inhibition, hits mostly inhibitors; AID 504339, 2011; Lysine-specific demethylase 4A (Homo sapiens), O75164; actives 4.4% (n = 390,000); further: on the % scale 0 is the no-effect control and ±100 the full control effect; nearly all actives have a fitted effect of over 50% in size
Starred values were filed as active, the others as inactive; ? = inconclusive; · = no result shown; [ ] = another dose, or the depositor's remark. Sampled rows, rich in hits. Any-hit rate of the full collection: about 12%. The call rests on the fitted dose curve; in most records, active means well fitted curve in the direction sought with a large enough effect; inconclusive means small, poorly fitted or top-dose-only effect, or another doubt; inactive means no such curve, though single readings can be large; an effect the other way counts as inactive or inconclusive. Potency means the concentration at half of the fitted maximal effect.

SMILES | BAZ2B inh | Sfp inh | G9a block | HP1b binding inh | JMJD2A Tudor
CN/N=C(\Cc1nc2ccccc2[nH]1)c1ccc([N+](=O)[O-])cc1 | ? | 22µM* | ? | 2% | ?
O=C(NCC(c1cccs1)N1CCOCC1)c1ccccc1NS(=O)(=O)c1ccc(Cl)c([N+](=O)[O-])c1 (centres undefined) | -32% | 20% | 45µM* | 19% | -32%
COc1cc2c(C)c3c4c(cc(OC)c(OC)c4c2cc1OC)CCN3C | · | -25% | · | · | ·
COc1ccc2[nH]c(C)c(CCNC(=S)Nc3cc(C)cc(C)c3)c2c1 | 28µM* | 16% | 15% | ? | 50µM*
Cc1c(C#N)c(O)n(CCO)c(=O)c1N=Nc1ccc(S(N)(=O)=O)cc1 | 79µM* | 1% | -50%[59 µM] | 32% | -10%
O=C(CNC(=O)c1ccccc1)N=Nc1c(O)[nH]c2ccc(Br)cc12 | -36% | 17% | -39% | 109% | -6%
COc1cccc(CNC(=O)CC2C(=O)NCCN2CCCc2ccccc2)c1 (centres undefined) | -24% | 2% | 50µM* | 25% | -15%
CCOC(=O)C1=C(C)N(CCCC(=O)O)C(=O)NC1c1ccc([N+](=O)[O-])cc1 (centres undefined) | 3% | -16% | -43% | 37% | -9%
COc1cccc(CNC(=O)Nc2cccs2)c1 | -13% | 45µM* | 45µM* | -6% | -22%
COCCn1c(=O)c(-c2ccccc2)nc2cnc(N(C)C)nc21 | · | 6% | 3%[0.501 µM] | · | ·
CCc1nnc2n1N=C(c1cccc([N+](=O)[O-])c1)CS2 | -22% | -4% | 14%[59 µM] | 41% | -21%
Cc1cccc(C)c1NC(=O)C1C2C=CC(C2)C1C(=O)NCc1ccccn1 (centres undefined) | 79µM* | 0% | ? | 9% | -17%
COC(=O)c1cccc(COC(=O)c2cccnc2SC)c1 | 114% | -8% | 126%[59 µM] | 181% | 212%
Cc1c(C(=O)NCCN(C)C)oc2c1-c1nn(Cc3ccccc3Cl)cc1CC2 | 5% | · | 1%[59 µM] | 37% | -21%
Cc1oc(-c2ccc3c(c2)OCCO3)cc1C(=O)NCC(=O)O | 7% | -20% | · | -9% | ?
CCOC(=O)CSc1nnc(CSc2nc3sc4c(c3c(=O)[nH]2)CCC4)n1C | -3% | -15% | -1% | -22% | -3%
Oc1ccc2ccccc2c1CNc1ccccn1 | -13% | -5% | 8.9µM* | 28% | -18%
Nc1ccccc1OCP(=O)(c1ccccc1)c1ccccc1 | -4% | 8% | 12% | 40% | -5%
CN(CC(=O)Nc1cccc(F)c1)C(=O)CNS(=O)(=O)c1ccc(N(C)C)c([N+](=O)[O-])c1 | 71µM* | · | 50µM* | -12% | ?
O=C(O)c1ccc(NC(=O)c2cc(S(=O)(=O)N3CCCCC3)c(Cl)cc2Cl)cc1 | -4% | · | -14%[59 µM] | 12% | -3%
CCC(=O)Nc1ccc(OCc2nc3ccccc3s2)cc1 | · | 45µM* | 10µM* | -26% | -31%
O=C(C1=C(O)C(=O)N(CCOCCO)C1c1cccs1)c1cccs1 (centres undefined) | ? | -21% | 45µM* | 40% | ?
O=C(Cn1nnc2ccccc2c1=O)NCCc1ccccc1 | 2% | 10% | 1%[59 µM] | 21% | 2%
COc1ccc2c(c1)Cc1sc(NC(=O)c3cccnc3)nc1-2 | -29% | -85% | 45µM* | 34% | -10%[11.4 µM]
OC(CNC1CCCc2ccccc21)COc1ccc2ccccc2c1 (centres undefined) | ? | -32% | 10µM* | ? | -100%
SMILES | BAZ2B inh | Sfp inh | G9a block | HP1b binding inh | JMJD2A Tudor
CCOC(=O)N1CCC(N2C(=O)c3ccccc3C2Nc2cc(Cl)c(OC)cc2OC)CC1 (centres undefined) | 45µM* | 3% | 45µM* | -20% | ?
Cc1cc(NC(=O)/C=C/c2ccco2)ccc1NC(=O)c1ccccc1 | -28% | 13µM* | ? | 28% | -10%
COc1ccc(-c2csc(/C(C#N)=C\c3ccc(O)c([N+](=O)[O-])c3)n2)cc1OC | 11µM* | -10% | · | ? | 13µM*
COC(=O)c1ccc(-n2c(C)cc(C(=O)CSc3ccc(NC(C)=O)cc3)c2C)cc1 | ? | -15% | ? | -24% | ?
Cc1ccccc1N=C/C=C1\N(C)c2ccccc2C1(C)C | 7% | 8% | ? | 3% | -29%
Cc1ccccc1C(=O)NN1CCOCC1 | 10% | 19% | 1%[59 µM] | 31% | -1%
CC12C=CC(=O)C=C1CCC1C3CCC(O)(C(=O)CO)C3(C)CC3OC312 (centres undefined) | -19% | 8% | 3% | 19% | 0%
NC(=S)N=Nc1c(O)[nH]c2c(Br)cc(Br)cc12 | -25% | -1% | 2% | 24% | -15%
O=C(Nc1ccccc1SCC1CSc2nc3ccccc3c(=O)n21)c1ccccc1 (centres undefined) | -2% | -3% | 10%[59 µM] | 35% | 6%
Cc1nnc(N/N=C/c2cc(C)n(-c3ccc(F)cc3)c2C)n1N | 50µM* | 45µM* | ? | 2% | -30%
CC(=O)OCC1=C(C(=O)O)N2C(=O)C(NC(=O)c3ccc(COc4ccc(Cl)cc4)o3)C2SC1 (centres undefined) | -19% | -16% | ? | 0% | ?
Cc1ccc(-n2ncc(C(=O)Nc3ccc4c(c3)OCO4)c2C2CCN(C(=O)OC(C)(C)C)CC2)c(C)c1 | ? | · | ? | -17% | 32µM*
N#CC1(NC(=O)COC(=O)CNC(=O)c2sc3ccccc3c2Cl)CCCCC1 | 1% | · | 25%[12.7 µM] | 16% | -22%
Cc1ccc(NC(=O)CN(C)CC(=O)Nc2ccc(N3CCOCC3)cc2)cc1F | 18µM* | 2% | -143%[59 µM] | ? | 7.9µM*
CCCCn1c(=N)c(S(=O)(=O)c2ccc(C)cc2)cc2c(=O)n3cc(C)ccc3nc21 | 1% | · | 5%[59 µM] | 12% | 1%
O=C(NCCO)c1c(O)c2cccc3c2n(c1=O)CC3 | -35% | -7% | ? | 17% | 56µM*
N#CC(/C(=N/S(=O)(=O)c1cccs1)c1ccccc1)c1nc2ccccc2[nH]1 (centres undefined) | -3% | 10% | -8% | 32% | -8%
O/N=C/c1ccc(-c2ccccc2OC(F)(F)F)o1 | -39% | -19% | ? | 2% | -17%
CCCCc1nc2ccccc2c(NC(=O)CNC(C)(C)C)c1CCC | 50µM* | ? | 8.9µM* | -21% | 10µM*
